Most compounds without a hit are left out; they make up all but 0.76% or so of the library.
Rv3671c protease: Rv3671c serine protease inhibitors, primary screen, biochemical, fluorescence polarization, M. tuberculosis H37Rv; P9WHR9; inhibition, % at 5.96 µM; 0.048% of 320,000 active; in the data active = inhibition above about 38%;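 note: extracellular domain of Rv3671c used as enzyme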
Mtb betalactam: beta-lactam sensitization of Mtb H37Rv, H37Rv. inhibition, % at 25 µM. AID 434955, 2010. 0.27% of 330,000 active. M. tuberculosis H37Rv growth with meropenem, percent inhibition; call rule not given here;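 note: growth measured after seven days incubation then overnight dye step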
Mtb UGM inh: M. tuberculosis UGM enzyme inhibitors, primary screen, biochemical, fluorescence polarization, single point. 0.06% of 320,000 active. purified UGM, fluorescence polarization probe displacement. inhibition, % at 10 µM. AID 504406, 2011; in the data active = inhibition above about 10%, passing the limit was not always enough; inconclusive = no clear call, values can overlap the other calls
Target sequence (P9WIQ1 whole entry, looked up): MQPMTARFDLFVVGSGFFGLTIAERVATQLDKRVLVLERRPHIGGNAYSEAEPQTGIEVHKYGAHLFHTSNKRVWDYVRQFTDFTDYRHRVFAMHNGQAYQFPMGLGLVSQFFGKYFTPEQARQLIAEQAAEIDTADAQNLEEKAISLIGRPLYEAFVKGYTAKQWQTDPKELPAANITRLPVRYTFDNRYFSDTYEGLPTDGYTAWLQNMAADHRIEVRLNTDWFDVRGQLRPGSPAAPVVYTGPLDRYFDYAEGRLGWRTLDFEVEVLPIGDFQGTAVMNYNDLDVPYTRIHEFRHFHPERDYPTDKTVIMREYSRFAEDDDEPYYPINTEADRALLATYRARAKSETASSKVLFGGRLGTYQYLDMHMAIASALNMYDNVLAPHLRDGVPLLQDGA
PrP UTR inh: inhibition of PrP 5' UTR reporter expression | inhibition, % (no concentration beside the values) | 0.35% of 340,000 active | cell-based PrP 5' UTR mRNA reporter, plate reader | AID 488862, 2010; in the data active = inhibition above about 52%
Vc quorum ag: inducers of Vibrio cholerae quorum light production without autoinducers, primary screen, BH1578 luxS cqsA deficient, single point; V. cholerae BH1578 lux reporter, luminescence, 6 h; activation, % at 18.7 µM; 0.16% of 350,000 active; in the data active = activation mostly above about 9.7%, no sharp cut-off; inconclusive = no clear call, values can overlap the other calls; inactive = mostly below about 3.7%
FadD28 FP inh: inhibitors of FadD28 bisubstrate probe binding, primary screen, biochemical, fluorescence polarization, single point | Mycobacterium tuberculosis FadD28 fatty-acid-AMP ligase | inhibition, % at 12.5 µM | 0.22% of 360,000 active | AID 588549, 2011; in the data active = inhibition above about 8.5%, passing the limit was not always enough; inconclusive = no clear call, values can overlap the other calls
Numbers stand for hits; 0 = inactive; ? = inconclusive; - = not tested or not shown; + = active, no number.

SMILES	Rv3671c protease	Mtb betalactam	Mtb UGM inh	PrP UTR inh	Vc quorum ag	FadD28 FP inh
CCOc1ccc(S(=O)(=O)n2cc(F)c(=O)[nH]c2=O)cc1	0	0	0	0	0	0
COc1cc(N2CCCC2)c(OC)cc1/C=C(/C#N)c1ccc(F)cc1	0	0	0	0	0	0
O=C(COC(=O)CN1C(=O)NC2(CCCC2)C1=O)NCc1ccc(Cl)cc1Cl	0	0	11.2	0	-	0
COc1ccc(CSCC(=O)Nc2ccc(S(=O)(=O)N3CCCCCC3)cc2)cc1	0	0	0	0	0	11.8
COc1cc2cc(CN(Cc3nnnn3Cc3ccco3)C3CCCCC3)c(=O)[nH]c2cc1OC	0	0	0	0	33	0
Nc1ccc2nonc2c1[N+](=O)[O-]	0	0	23.1	0	0	0
COc1cc(Cl)ccc1NC(=O)COc1ccccc1C(=O)NN	0	0	0	0	0	0
Cc1ccc(CNC(=O)C(=O)NCC2OCCN2C(=O)c2cccs2)cc1 (stereo not drawn)	0	0	0	0	0	0
CC1=C(C(=O)N2CCOCC2)CC(CC(=O)NCCc2ccccn2)C(=O)N1CCC1=CCCCC1 (stereo not drawn)	-	-	-	-	-	0
O=C(CC1N=C2c3ccccc3N=C(SCc3ccc(F)cc3)N2C1=O)NCc1ccco1 (stereo not drawn)	0	0	0	0	17	0
Oc1ccc(N=Nc2ccccc2-c2nn[nH]n2)c(O)c1	0	0	0	0	0	22.2
COc1ccc(C2(CNS(=O)(=O)c3ccccc3)CCOCC2)cc1	0	0	0	0	0	0
O=C(N/N=C/c1c[nH]c2ccccc12)c1cc(Br)ccc1O	0	0	0	0	0	29.3
Nc1nonc1-n1nnc(C(=O)N/N=C/c2cccc(O)c2)c1CN1CCCC1	-	0	0	0	30.5	0
Cc1cc(C)n2nc(C(=O)N3CCN(c4ccc([N+](=O)[O-])cc4)CC3)nc2n1	0	0	0	0	0	0
O=C1C2C3C=CC(CO)(O3)C2C(=O)N1c1ccccc1-c1ccccc1 (stereo not drawn)	0	0	0	0	0	0
CCOC(=O)N1CCN(S(=O)(=O)c2ccc(C(=O)NNc3nc4c(C)cccc4s3)cc2)CC1	0	0	0	0	0	17.1
Cc1ccc(Nc2ccc3nonc3c2[N+](=O)[O-])cc1	0	0	0	0	0	0
COc1ccc(NC(=O)CSc2nnc(-c3ccncc3)n2C)cc1	0	0	0	0	0	0
Clc1ccc(CSc2ncnc3c2ncn3C2CCCCO2)cc1 (stereo not drawn)	-	-	-	0	0	0
O=C(NC(=S)Nc1ccccc1[N+](=O)[O-])c1ccccc1	0	0	0	0	0	0
O=C(NS(=O)(=O)N1CCOCC1)C1=C(N2CCCC2)COC1=O	0	0	0	0	0	0
CCN(CC)C(=O)c1ccc2c(c1)C1C(Cl)C(Sc3ccccc3[N+](=O)[O-])CC1C(C(=O)O)N2 (stereo not drawn)	0	0	0	0	0	34
CC/C(=N\NC(=O)CNC(=O)/C=C/c1ccco1)c1ccccc1	0	0	0	0	17	0
COc1cc(NC(=O)Cn2nnc(-c3ccncc3)n2)cc(OC)c1	0	0	0	0	0	0
SMILES	Rv3671c protease	Mtb betalactam	Mtb UGM inh	PrP UTR inh	Vc quorum ag	FadD28 FP inh
Cc1nn(-c2ccccc2)c2sc(C(=O)OCc3nnc(-c4ccccc4)o3)cc12	0	0	0	0	22	0
CCCCCCCCCCCCCCCC(O)C[N+](C)(C)CCO (stereo not drawn)	-	-	-	0	0	34.8
Cc1nc(S/C(=C\c2ccc(-c3ccc(C(=O)O)c(Cl)c3)o2)C(=O)O)n[nH]1	-	-	-	0	0	19.9
Cc1ccc(S(=O)(=O)NC(=O)Nc2cc(C)ccc2F)cc1	0	0	0	0	0	0
Cc1ccc(/C=C2/SC(=O)NC2=S)o1	-	-	-	0	0	15.7
N#CC1=C(N)N(c2ccccc2)C(c2ccco2)C1(C#N)C#N (stereo not drawn)	0	0	0	0	0	15
CCN=C1Cn2c(nc3scc(-c4ccccc4)c3c2=O)CN1CC	0	0	0	0	16.7	0

Screening data: PubChem BioAssay, several laboratories
